# Source: PubChem BioAssay AID1159580 (chemical genetic matrix, 2015)
# Several values for one entry are separate records, joined by “and”; a condition that tells them apart may be missing. Identical values can stand only once. The campaign covered roughly 5,500 compounds. About 2,000 (36%) were called active. Not shown: some 18% with an inconclusive outcome. This is one part of the list. Values without a mark were called inactive. Cut-off read from the data, not from the text of the source: active = normalized growth mostly below about 0.91 (no sharp cut-off); inconclusive = no clear call, values can overlap the other calls; inactive = mostly above about 0.92.
# Assay: chemical genetic growth profiling, strain panel (AID 1159580);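 note: tested at 20 µM; growth read once vehicle control cultures reached saturation at 30 °C; 1 = growth at the plate median or of vehicle wells; lower values mean less growth of the strain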
# Conditions: S. cerevisiae deletion strains, growth OD
smiles,measurement,setting,value
COC(=O)c1c(C)cc(OC)cc1O,normalized growth,"locus YAL013W, strain DEP1, stronger effect = lower value",1.02
same,normalized growth,"locus YAL021C, strain ccr4, stronger effect = lower value",1.02
same,normalized growth,"locus YAL026C, strain drs2, stronger effect = lower value",0.984
same,normalized growth,"locus YAL030W, strain snc1, stronger effect = lower value",0.971
same,normalized growth,"locus YBL061C, strain skt5, stronger effect = lower value",0.988
same,normalized growth,"locus YBR009C, strain hhf1, stronger effect = lower value",0.978
same,normalized growth,"locus YBR021W, strain FUR4, stronger effect = lower value",1.02
same,normalized growth,"locus YBR023C, strain chs3, stronger effect = lower value",0.973
same,normalized growth,"locus YBR171W, strain sec66, stronger effect = lower value",0.961
same,normalized growth,"locus YBR229C, strain ROT2, stronger effect = lower value",0.996
same,normalized growth,"locus YBR231C, strain swc5, stronger effect = lower value",0.978
same,normalized growth,"locus YBR279W, strain paf1, stronger effect = lower value",0.988
same,normalized growth,"locus YCL011C, strain gbp2, stronger effect = lower value",0.969
same,normalized growth,"locus YCL016C, strain dcc1, stronger effect = lower value",0.966
same,normalized growth,"locus YCL029C, strain bik1, stronger effect = lower value",0.976
same,normalized growth,"locus YCL069W, strain vba3, stronger effect = lower value",0.989
same,normalized growth,"locus YCR088W, strain abp1, stronger effect = lower value",0.971
same,normalized growth,"locus YDL005C, strain med2, stronger effect = lower value",0.985
same,normalized growth,"locus YDL035C, strain GPR1, stronger effect = lower value",1
same,normalized growth,"locus YDL040C, strain nat1, stronger effect = lower value",0.98
same,normalized growth,"locus YDL074C, strain BRE1, stronger effect = lower value",1.02
same,normalized growth,"locus YDL101C, strain DUN1, stronger effect = lower value",1
same,normalized growth,"locus YDL134C, strain PPH21, stronger effect = lower value",1
same,normalized growth,"locus YDL185W, strain tfp1, stronger effect = lower value",0.987
same,normalized growth,"locus YDL192W, strain arf1, stronger effect = lower value",0.985
same,normalized growth,"locus YDR001C, strain nth1, stronger effect = lower value",0.983
same,normalized growth,"locus YDR069C, strain doa4, stronger effect = lower value",0.98
same,normalized growth,"locus YDR101C, strain arx1, stronger effect = lower value",0.954
same,normalized growth,"locus YDR137W, strain rgp1, stronger effect = lower value",1.01
same,normalized growth,"locus YDR150W, strain NUM1, stronger effect = lower value",0.989
same,normalized growth,"locus YDR159W, strain sac3, stronger effect = lower value",0.953
same,normalized growth,"locus YDR162C, strain NBP2, stronger effect = lower value",0.997
same,normalized growth,"locus YDR195W, strain ref2",1.03
same,normalized growth,"locus YDR297W, strain sur2, stronger effect = lower value",0.984
same,normalized growth,"locus YDR318W, strain mcm21, stronger effect = lower value",0.962
same,normalized growth,"locus YDR334W, strain swr1, stronger effect = lower value",0.984
same,normalized growth,"locus YDR335W, strain msn5, stronger effect = lower value",0.994
same,normalized growth,"locus YDR388W, stronger effect = lower value",0.986
same,normalized growth,"locus YDR392W, strain spt3, stronger effect = lower value",0.913
same,normalized growth,"locus YDR502C, strain sam2, stronger effect = lower value",0.962
same,normalized growth,"locus YEL003W, strain gim4, stronger effect = lower value",0.975
same,normalized growth,"locus YEL037C, strain rad23, stronger effect = lower value",0.991
same,normalized growth,"locus YEL061C, strain CIN8 (second series), stronger effect = lower value",0.98
same,normalized growth,"locus YEL061C, strain CIN8, stronger effect = lower value",0.989
same,normalized growth,"locus YER015W, strain faa2, stronger effect = lower value",0.98
same,normalized growth,"locus YER016W, strain bim1, stronger effect = lower value",0.984
same,normalized growth,"locus YER110C, stronger effect = lower value",0.947
same,normalized growth,"locus YER111C, strain swi4, stronger effect = lower value",0.966
same,normalized growth,"locus YER155C, strain BEM2 (second series), stronger effect = lower value",0.858 (active)
same,normalized growth,"locus YER155C, strain BEM2, stronger effect = lower value",0.994
same,normalized growth,"locus YER167W, strain BCK2, stronger effect = lower value",0.993
same,normalized growth,"locus YFR010W, strain ubp6, stronger effect = lower value",0.992
same,normalized growth,"locus YGL078C, strain dbp3, stronger effect = lower value",0.993
same,normalized growth,"locus YGL086W, strain mad1, stronger effect = lower value",0.988
same,normalized growth,"locus YGL167C, strain pmr1, stronger effect = lower value",0.977
same,normalized growth,"locus YGL173C, strain kem1, stronger effect = lower value",0.971
same,normalized growth,"locus YGL227W, strain vid30, stronger effect = lower value",0.969
same,normalized growth,"locus YGL240W, strain doc1, stronger effect = lower value",0.938
same,normalized growth,"locus YGL248W, strain PDE1, stronger effect = lower value",0.997
same,normalized growth,"locus YGL253W, strain hxk2, stronger effect = lower value",0.979
same,normalized growth,"locus YGR078C, strain PAC10, stronger effect = lower value",0.984
same,normalized growth,"locus YGR135W, strain pre9, stronger effect = lower value",0.962
same,normalized growth,"locus YGR229C, strain SMI1, stronger effect = lower value",1.03
same,normalized growth,"locus YGR252W, strain gcn5, stronger effect = lower value",1.02
same,normalized growth,"locus YHR013C, strain ard1, stronger effect = lower value",1.02
same,normalized growth,"locus YHR027C, strain rpn1, stronger effect = lower value",0.997
same,normalized growth,"locus YHR030C, strain SLT2, stronger effect = lower value",0.993 and 1.04
same,normalized growth,"locus YHR079C, strain IRE1 (second series), stronger effect = lower value",0.961
same,normalized growth,"locus YHR079C, strain IRE1, stronger effect = lower value",1.02
same,normalized growth,"locus YHR094C, strain hxt1, stronger effect = lower value",0.99
same,normalized growth,"locus YHR129C, strain ARP1, stronger effect = lower value",0.999
same,normalized growth,"locus YHR142W, strain chs7, stronger effect = lower value",0.954
same,normalized growth,"locus YHR200W, strain rpn10, stronger effect = lower value",0.965
same,normalized growth,"locus YIL066C, strain RNR3, stronger effect = lower value",1
same,normalized growth,"locus YIL073C, strain SPO22, stronger effect = lower value",0.991
same,normalized growth,"locus YIL125W, strain kgd1, stronger effect = lower value",0.984
same,normalized growth,"locus YIR030C, strain dcg1, stronger effect = lower value",0.972
same,normalized growth,"locus YJL092W, strain hpr5, stronger effect = lower value",0.978
same,normalized growth,"locus YJL095W, strain BCK1 (second series), stronger effect = lower value",0.996
same,normalized growth,"locus YJL095W, strain BCK1, stronger effect = lower value",0.971 and 1.02
same,normalized growth,"locus YJL115W, strain asf1, stronger effect = lower value",0.987
same,normalized growth,"locus YJL129C, strain trk1, stronger effect = lower value",0.965
same,normalized growth,"locus YJL134W, strain LCB3, stronger effect = lower value",0.999
same,normalized growth,"locus YJL154C, strain vps35, stronger effect = lower value",0.98
same,normalized growth,"locus YJL164C, strain tpk1, stronger effect = lower value",0.969
same,normalized growth,"locus YJL166W, strain qcr8, stronger effect = lower value",0.972
same,normalized growth,"locus YJL168C, strain set2, stronger effect = lower value",0.986
same,normalized growth,"locus YJL187C, strain SWE1 (second series), stronger effect = lower value",0.998
same,normalized growth,"locus YJL187C, strain SWE1, stronger effect = lower value",0.982
same,normalized growth,"locus YJR043C, strain POL32, stronger effect = lower value",0.966
same,normalized growth,"locus YJR066W, strain TOR1, stronger effect = lower value",0.965
